Results reported in paper PMC7862700, “An all-to-all approach to the identification of sequence-specific readers for epigenetic DNA modifications on cytosine”.

Columns and labels:
Assay in all cases: DAPPL (digital affinity profiling via proximity ligation, sequencing); 10 mM Tris-HCl pH 7.5, 50 mM NaCl, 1 mM DTT, 4% glycerol, room temperature, 30 min; GST-TFs on glutathione beads, 16-mer random dsDNA library, 0.1% formaldehyde crosslink after washing; high values mean tight binding
[1] = target: T1, FEV (Homo sapiens, UniProt Q99581 1-238); conditions: protein: recombinant; tags: N-terminal GST; dsDNA, one strand shown
T1 sequence: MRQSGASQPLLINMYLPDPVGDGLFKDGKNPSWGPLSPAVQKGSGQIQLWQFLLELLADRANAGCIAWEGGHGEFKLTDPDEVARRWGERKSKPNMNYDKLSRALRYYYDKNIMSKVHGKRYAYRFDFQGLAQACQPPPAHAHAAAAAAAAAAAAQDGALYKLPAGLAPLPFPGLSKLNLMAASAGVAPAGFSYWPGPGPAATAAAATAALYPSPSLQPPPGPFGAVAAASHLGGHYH
How it was run: (§1)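 The binding signal reported is, for every hexamer, its read frequency for a factor over its read frequency for the tag-only sample. Reads came from pools of yeast-expressed, GST-fused human transcription factors on glutathione beads, barcoded with DNA and mixed with that sample, which were incubated with 200 nmole of a random double-stranded 16-mer DNA library in Tris/NaCl/DTT/glycerol buffer at room temperature for 30 min. After washing, the pools were crosslinked with 0.1% formaldehyde, proximity-ligated with BsaI/T4 ligase for 1 h at 37 °C, PCR-amplified and sequenced on an Illumina NextSeq500.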

[2] = target: ETV5 (Homo sapiens, UniProt P41161 1-510); conditions: protein: recombinant; tags: N-terminal GST; dsDNA, one strand shown
How it was run: as §1

[3] = target: HSF1 (Homo sapiens, UniProt Q00613 1-529); conditions: protein: recombinant; tags: N-terminal GST; chain copies: 3; dsDNA, one strand shown
How it was run: as §1

[4] = target: T2, SPIC (Homo sapiens, UniProt Q8N5J4 1-248); conditions: protein: recombinant; tags: N-terminal GST; dsDNA, one strand shown
T2 sequence: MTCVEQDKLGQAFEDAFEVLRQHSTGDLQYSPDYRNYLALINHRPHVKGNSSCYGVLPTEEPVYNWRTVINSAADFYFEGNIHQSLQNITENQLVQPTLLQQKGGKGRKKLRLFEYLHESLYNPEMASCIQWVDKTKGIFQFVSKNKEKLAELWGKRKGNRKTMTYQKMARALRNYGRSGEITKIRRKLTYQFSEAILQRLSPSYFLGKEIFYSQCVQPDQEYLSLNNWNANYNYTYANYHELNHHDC
How it was run: as §1

[5] = target: ELF4 (Homo sapiens, UniProt Q99607 1-663); conditions: protein: recombinant; tags: N-terminal GST; dsDNA, one strand shown
How it was run: as §1

[6] = target: T3, ELK4 (Homo sapiens, UniProt P28324-2 1-405); conditions: protein: recombinant; tags: N-terminal GST; dsDNA, one strand shown
T3 sequence: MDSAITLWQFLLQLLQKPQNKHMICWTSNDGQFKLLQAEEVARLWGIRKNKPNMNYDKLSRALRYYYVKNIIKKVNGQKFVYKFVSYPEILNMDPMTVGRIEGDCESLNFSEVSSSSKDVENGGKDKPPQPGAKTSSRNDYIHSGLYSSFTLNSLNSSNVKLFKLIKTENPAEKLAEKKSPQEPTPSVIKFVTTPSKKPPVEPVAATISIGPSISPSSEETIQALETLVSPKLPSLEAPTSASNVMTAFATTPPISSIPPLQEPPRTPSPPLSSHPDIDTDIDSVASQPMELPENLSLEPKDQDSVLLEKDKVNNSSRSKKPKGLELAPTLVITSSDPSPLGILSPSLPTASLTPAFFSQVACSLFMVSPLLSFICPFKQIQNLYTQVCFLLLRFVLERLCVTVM
How it was run: as §1

[7] = target: T4, ETV2 (Homo sapiens, UniProt O00321 1-342); conditions: protein: recombinant; tags: N-terminal GST; dsDNA, one strand shown
T4 sequence: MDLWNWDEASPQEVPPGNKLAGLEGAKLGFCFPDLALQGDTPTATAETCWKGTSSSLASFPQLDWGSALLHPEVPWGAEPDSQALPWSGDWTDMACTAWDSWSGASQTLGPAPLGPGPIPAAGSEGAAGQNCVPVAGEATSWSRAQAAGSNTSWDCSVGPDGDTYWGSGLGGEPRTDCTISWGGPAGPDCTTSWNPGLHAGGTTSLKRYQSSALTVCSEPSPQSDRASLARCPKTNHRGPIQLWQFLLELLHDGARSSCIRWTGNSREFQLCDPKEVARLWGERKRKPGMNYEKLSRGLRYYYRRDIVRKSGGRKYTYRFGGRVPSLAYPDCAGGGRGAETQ
How it was run: as §1

[8] = target: T5, ELF3 (Homo sapiens, UniProt P78545 1-371); conditions: protein: recombinant; tags: N-terminal GST; dsDNA, one strand shown
T5 sequence: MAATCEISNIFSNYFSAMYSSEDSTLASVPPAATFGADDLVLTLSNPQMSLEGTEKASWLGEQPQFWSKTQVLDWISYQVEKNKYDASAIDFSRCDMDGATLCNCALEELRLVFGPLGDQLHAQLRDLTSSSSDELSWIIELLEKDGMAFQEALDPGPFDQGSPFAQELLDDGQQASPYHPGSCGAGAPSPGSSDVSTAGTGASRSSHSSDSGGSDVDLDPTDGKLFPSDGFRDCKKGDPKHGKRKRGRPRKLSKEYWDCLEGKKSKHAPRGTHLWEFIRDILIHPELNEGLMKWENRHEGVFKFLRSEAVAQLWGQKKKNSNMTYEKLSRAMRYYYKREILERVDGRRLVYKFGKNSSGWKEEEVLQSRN
How it was run: as §1

[9] = target: ETV1 (Homo sapiens, UniProt P50549 1-477); conditions: protein: recombinant; tags: N-terminal GST; dsDNA, one strand shown
How it was run: as §1

[10] = target: T6, ERF (Homo sapiens, UniProt P50548 1-548); conditions: protein: recombinant; tags: N-terminal GST; dsDNA, one strand shown
T6 sequence: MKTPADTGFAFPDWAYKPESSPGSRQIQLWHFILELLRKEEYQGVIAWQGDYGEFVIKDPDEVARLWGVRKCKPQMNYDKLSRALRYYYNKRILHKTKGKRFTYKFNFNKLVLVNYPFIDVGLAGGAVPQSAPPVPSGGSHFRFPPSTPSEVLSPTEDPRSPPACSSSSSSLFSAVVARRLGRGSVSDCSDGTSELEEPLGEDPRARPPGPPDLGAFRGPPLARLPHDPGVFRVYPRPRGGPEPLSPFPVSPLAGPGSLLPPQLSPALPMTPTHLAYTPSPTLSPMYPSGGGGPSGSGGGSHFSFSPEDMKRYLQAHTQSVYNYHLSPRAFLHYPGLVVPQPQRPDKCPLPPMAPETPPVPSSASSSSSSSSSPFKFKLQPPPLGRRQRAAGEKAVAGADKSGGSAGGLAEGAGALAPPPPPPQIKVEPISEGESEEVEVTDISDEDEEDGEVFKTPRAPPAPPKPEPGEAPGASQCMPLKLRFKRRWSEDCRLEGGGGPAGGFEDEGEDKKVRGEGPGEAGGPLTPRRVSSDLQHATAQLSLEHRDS
How it was run: as §1

[11] = target: T7, ETV3L (Homo sapiens, UniProt Q6ZN32 1-361); conditions: protein: recombinant; tags: N-terminal GST; dsDNA, one strand shown
T7 sequence: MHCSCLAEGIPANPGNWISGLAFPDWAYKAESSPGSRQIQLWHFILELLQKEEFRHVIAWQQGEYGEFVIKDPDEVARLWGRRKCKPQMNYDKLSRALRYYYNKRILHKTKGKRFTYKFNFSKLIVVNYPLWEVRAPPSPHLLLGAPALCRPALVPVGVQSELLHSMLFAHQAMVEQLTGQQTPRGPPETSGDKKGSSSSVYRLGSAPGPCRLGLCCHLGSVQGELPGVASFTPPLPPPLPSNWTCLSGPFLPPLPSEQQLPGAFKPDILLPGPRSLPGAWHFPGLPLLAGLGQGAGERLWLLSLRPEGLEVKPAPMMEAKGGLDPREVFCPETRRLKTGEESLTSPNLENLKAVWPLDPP
How it was run: as §1

[12] = target: T8, ETS2 (Homo sapiens, UniProt P15036 1-469); conditions: protein: recombinant; tags: N-terminal GST; dsDNA, one strand shown
T8 sequence: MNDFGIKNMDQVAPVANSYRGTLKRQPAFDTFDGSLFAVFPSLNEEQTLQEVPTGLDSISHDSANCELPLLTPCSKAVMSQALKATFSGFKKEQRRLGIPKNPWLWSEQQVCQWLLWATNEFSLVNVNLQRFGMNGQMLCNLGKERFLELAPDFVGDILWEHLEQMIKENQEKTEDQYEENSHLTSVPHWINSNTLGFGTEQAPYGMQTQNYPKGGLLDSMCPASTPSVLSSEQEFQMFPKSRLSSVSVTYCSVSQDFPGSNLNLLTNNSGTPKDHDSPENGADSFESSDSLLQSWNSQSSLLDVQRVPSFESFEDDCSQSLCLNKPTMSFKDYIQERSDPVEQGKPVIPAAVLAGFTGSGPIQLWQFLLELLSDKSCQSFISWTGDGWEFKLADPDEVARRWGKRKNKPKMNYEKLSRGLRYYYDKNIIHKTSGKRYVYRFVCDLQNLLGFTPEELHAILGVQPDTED
How it was run: as §1

[13] = target: T9, SPDEF (Homo sapiens, UniProt O95238 1-335); conditions: protein: recombinant; tags: N-terminal GST; dsDNA, one strand shown
T9 sequence: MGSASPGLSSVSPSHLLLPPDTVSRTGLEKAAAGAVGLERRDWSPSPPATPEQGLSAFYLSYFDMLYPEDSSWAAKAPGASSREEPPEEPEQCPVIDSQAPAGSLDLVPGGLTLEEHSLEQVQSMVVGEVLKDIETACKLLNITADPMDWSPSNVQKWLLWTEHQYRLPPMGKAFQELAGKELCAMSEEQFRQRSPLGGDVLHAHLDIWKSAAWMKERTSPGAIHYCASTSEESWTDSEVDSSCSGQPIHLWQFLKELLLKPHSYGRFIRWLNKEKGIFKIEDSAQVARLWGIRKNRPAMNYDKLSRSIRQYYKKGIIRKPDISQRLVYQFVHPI
How it was run: as §1

[14] = target: T10, ETV7 (Homo sapiens, UniProt Q9Y603 1-341); conditions: protein: recombinant; tags: N-terminal GST; dsDNA, one strand shown
T10 sequence: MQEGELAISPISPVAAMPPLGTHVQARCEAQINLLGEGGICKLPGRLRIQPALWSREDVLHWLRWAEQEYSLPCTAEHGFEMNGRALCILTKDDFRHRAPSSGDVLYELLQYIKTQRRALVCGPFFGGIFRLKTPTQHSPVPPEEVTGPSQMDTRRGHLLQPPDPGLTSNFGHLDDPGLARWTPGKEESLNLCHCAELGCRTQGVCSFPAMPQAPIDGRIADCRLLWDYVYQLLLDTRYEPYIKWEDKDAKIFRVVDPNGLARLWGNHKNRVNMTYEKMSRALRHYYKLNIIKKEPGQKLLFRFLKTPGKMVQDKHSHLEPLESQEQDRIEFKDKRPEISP
How it was run: as §1

[15] = target: T11, ELF5 (Homo sapiens, UniProt Q9UKW6-2 1-255); conditions: protein: recombinant; tags: N-terminal GST; dsDNA, one strand shown
T11 sequence: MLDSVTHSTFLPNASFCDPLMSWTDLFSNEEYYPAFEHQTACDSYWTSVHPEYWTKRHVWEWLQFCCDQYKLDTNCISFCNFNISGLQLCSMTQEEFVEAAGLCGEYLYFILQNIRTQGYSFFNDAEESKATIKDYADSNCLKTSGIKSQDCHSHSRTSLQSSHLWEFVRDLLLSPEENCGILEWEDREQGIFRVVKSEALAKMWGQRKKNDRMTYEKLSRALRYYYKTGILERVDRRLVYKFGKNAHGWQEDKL
How it was run: as §1

[16] = target: T12, ETV3 (Homo sapiens, UniProt P41162-2 1-143); conditions: protein: recombinant; tags: N-terminal GST; dsDNA, one strand shown
T12 sequence: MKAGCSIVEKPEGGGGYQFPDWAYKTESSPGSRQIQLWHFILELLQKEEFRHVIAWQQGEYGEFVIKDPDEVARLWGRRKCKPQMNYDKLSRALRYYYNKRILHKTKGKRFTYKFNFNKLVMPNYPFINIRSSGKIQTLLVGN
How it was run: as §1

[17] = target: ETV6 (Homo sapiens, UniProt P41212 1-452); conditions: protein: recombinant; tags: N-terminal GST; dsDNA, one strand shown
How it was run: as §1

Sequence of ETV1 (P50549 whole entry): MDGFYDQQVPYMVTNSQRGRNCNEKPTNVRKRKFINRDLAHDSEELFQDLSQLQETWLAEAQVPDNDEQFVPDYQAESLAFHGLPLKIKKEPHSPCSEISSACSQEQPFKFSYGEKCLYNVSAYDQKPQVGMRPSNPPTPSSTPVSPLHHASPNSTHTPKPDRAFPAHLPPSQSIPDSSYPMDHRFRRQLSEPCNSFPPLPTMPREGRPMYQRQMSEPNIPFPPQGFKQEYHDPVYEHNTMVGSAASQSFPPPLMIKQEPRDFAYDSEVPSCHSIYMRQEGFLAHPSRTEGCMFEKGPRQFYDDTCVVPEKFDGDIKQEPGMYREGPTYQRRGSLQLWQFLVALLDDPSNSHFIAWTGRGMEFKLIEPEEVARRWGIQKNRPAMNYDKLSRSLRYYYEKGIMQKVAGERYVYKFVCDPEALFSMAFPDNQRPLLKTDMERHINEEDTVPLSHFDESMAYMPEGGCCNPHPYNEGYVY
Sequence of ELF4 (Q99607 whole entry): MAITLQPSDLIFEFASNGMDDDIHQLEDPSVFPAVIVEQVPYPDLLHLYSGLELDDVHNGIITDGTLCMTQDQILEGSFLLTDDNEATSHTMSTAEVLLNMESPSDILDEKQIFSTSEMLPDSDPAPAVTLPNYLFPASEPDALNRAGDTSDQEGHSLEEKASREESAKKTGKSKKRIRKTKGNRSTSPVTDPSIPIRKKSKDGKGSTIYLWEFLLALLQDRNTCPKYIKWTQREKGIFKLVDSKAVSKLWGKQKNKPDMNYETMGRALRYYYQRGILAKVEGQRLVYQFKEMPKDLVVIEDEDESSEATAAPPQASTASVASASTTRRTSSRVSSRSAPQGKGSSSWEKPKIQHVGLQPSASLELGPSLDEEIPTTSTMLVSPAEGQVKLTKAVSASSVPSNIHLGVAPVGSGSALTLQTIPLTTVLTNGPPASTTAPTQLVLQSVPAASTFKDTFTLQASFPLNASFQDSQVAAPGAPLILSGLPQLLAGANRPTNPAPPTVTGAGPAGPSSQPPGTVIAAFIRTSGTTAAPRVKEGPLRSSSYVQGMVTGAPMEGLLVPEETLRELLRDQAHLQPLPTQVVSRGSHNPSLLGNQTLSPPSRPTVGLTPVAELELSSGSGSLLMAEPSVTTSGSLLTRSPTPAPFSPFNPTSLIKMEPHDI
Sequence of ETV5 (P41161 whole entry): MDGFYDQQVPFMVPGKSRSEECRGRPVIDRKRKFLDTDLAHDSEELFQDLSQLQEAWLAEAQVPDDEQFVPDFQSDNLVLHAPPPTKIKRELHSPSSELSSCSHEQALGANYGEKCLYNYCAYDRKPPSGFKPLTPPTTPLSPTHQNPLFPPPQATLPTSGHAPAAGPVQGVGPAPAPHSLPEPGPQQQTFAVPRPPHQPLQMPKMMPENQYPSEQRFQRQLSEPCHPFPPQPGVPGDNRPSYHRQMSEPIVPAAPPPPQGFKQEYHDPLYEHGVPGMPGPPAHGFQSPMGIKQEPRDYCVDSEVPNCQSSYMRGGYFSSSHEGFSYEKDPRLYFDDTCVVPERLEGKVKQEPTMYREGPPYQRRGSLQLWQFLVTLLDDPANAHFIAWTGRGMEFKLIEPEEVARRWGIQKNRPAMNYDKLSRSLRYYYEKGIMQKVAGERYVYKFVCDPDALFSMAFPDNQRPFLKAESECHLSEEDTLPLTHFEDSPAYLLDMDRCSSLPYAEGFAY
Sequence of ETV6 (P41212 whole entry): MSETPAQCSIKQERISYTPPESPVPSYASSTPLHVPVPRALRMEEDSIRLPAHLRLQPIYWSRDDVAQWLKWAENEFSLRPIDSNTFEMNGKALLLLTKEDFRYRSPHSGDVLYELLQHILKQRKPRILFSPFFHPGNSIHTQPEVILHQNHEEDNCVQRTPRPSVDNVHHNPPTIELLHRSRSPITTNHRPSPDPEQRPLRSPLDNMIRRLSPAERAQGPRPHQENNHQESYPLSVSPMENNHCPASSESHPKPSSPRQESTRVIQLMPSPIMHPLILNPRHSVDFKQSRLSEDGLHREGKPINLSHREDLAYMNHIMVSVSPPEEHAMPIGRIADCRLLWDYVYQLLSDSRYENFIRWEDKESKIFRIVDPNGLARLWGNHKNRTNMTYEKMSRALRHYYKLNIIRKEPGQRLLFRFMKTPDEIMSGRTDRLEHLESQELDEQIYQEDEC
Sequence of HSF1 (Q00613 whole entry): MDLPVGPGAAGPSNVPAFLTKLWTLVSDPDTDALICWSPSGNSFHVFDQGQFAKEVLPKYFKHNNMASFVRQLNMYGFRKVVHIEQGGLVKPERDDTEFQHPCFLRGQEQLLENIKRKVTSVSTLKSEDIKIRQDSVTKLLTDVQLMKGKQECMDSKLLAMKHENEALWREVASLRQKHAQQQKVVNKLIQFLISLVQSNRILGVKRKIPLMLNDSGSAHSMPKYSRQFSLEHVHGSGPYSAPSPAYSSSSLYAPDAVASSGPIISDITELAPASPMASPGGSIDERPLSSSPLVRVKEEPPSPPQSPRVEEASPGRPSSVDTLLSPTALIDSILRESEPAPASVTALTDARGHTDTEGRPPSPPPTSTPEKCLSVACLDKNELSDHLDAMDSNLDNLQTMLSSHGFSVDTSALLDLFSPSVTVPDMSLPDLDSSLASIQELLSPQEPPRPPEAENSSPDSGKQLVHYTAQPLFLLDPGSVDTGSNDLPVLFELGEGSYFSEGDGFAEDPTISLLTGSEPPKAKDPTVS

Sequence | binding signal [1] | binding signal [2] | binding signal [3] | binding signal [4] | binding signal [5] | binding signal [6] | binding signal [7] | binding signal [8] | binding signal [9] | binding signal [10] | binding signal [11] | binding signal [12] | binding signal [13] | binding signal [14] | binding signal [15] | binding signal [16] | binding signal [17]
TCCGTC | 1.38 fold enrichment (6-mer frequency, TF over GST control) | 1.31 fold enrichment (6-mer frequency, TF over GST control) | 1.04 fold enrichment (6-mer frequency, TF over GST control) | 1.38 fold enrichment (6-mer frequency, TF over GST control) | 1.42 fold enrichment (6-mer frequency, TF over GST control) | 1.3 fold enrichment (6-mer frequency, TF over GST control) | 1.35 fold enrichment (6-mer frequency, TF over GST control) | 1.27 fold enrichment (6-mer frequency, TF over GST control) | 1.42 fold enrichment (6-mer frequency, TF over GST control) | 1.16 fold enrichment (6-mer frequency, TF over GST control) | 1.46 fold enrichment (6-mer frequency, TF over GST control) | 1.3 fold enrichment (6-mer frequency, TF over GST control) | 1.6 fold enrichment (6-mer frequency, TF over GST control) | 1.14 fold enrichment (6-mer frequency, TF over GST control) | 1.57 fold enrichment (6-mer frequency, TF over GST control) | 1.55 fold enrichment (6-mer frequency, TF over GST control) | 1.37 fold enrichment (6-mer frequency, TF over GST control)
CCATTC | 1.06 fold enrichment (6-mer frequency, TF over GST control) | 1.11 fold enrichment (6-mer frequency, TF over GST control) | 1.15 fold enrichment (6-mer frequency, TF over GST control) | 1.14 fold enrichment (6-mer frequency, TF over GST control) | 1.18 fold enrichment (6-mer frequency, TF over GST control) | 1.22 fold enrichment (6-mer frequency, TF over GST control) | 1.25 fold enrichment (6-mer frequency, TF over GST control) | 1.05 fold enrichment (6-mer frequency, TF over GST control) | 1.14 fold enrichment (6-mer frequency, TF over GST control) | 1.14 fold enrichment (6-mer frequency, TF over GST control) | 1.06 fold enrichment (6-mer frequency, TF over GST control) | 1.13 fold enrichment (6-mer frequency, TF over GST control) | 1.13 fold enrichment (6-mer frequency, TF over GST control) | 1.16 fold enrichment (6-mer frequency, TF over GST control) | 1.11 fold enrichment (6-mer frequency, TF over GST control) | 1.1 fold enrichment (6-mer frequency, TF over GST control) | 1.12 fold enrichment (6-mer frequency, TF over GST control)
